Measured values as given in PubChem BioAssay (NCI).
This is part of a sample that, as a whole, favours compounds with a hit. Of some 79,000 tested, about 15% had one in any assay. The source made the active and inactive calls. Rule as the data show it: active = growth inhibition above about 70%; inactive = the rest.

Experiment: NCI Yeast Anticancer Drug Screen. Data for the mec2-1 strain (AID 157)
Conditions: S. cerevisiae mec2-1 strain, at 50.0 µM, stronger effect = higher value
Experimental: Growth inhibition of yeast strains with defined genetic alterations is measured as a screen for potential anti-cancer activity. Selected strains with alterations in DNA damage repair or cell cycle control were exposed to compounds and growth inhibition was measured relative to vehicle treated controls. The strain used in this assay is mec2-1

| SMILES | growth inhibition |
| --- | --- |
| CCN(C(=O)c1ccc([N+](=O)[O-])cc1)C(c1ccccc1)P(=O)(c1ccccc1)c1ccccc1 (stereo not given) | -4.5% (inactive) |
| COC1(OC)N=C(N)C2(C#N)C(C)CC(=O)N(N(C)C)C12C#N (stereo not given) | 6.1% (inactive) |
| O=[N+]([O-])/C(Cl)=C(\NCCO)C(Cl)=C(Cl)Cl | 19% (inactive) |
| CSCCC(NC(=O)c1cnc2ccccc2n1)C(=O)O (stereo not given) | 2.6% (inactive) |
| CC1=CN(c2ccccc2)S2=C1c1sc3c(c1N2c1ccc(Br)cc1)CCCC3 (stereo not given) | -21.9% (inactive) |
| CC(C)CCC(C)(C)COC(=O)c1ccc([N+](=O)[O-])cc1 (tested in a mixture with another compound) | 15.1% (inactive) |
| O=[N+]([O-])c1ccc(COP(=O)(OCc2ccc([N+](=O)[O-])cc2)OCc2ccc([N+](=O)[O-])cc2)cc1 | -2.35% (inactive) |
| Cn1cnc(=O)c2n[nH]nc21 | 16.6% (inactive) |
| O=C(CCl)Nc1cc(Cl)c(Cl)cc1Cl | 21.8% (inactive) |
| CS(=O)(=O)Cc1cc(-c2ccccc2)no1 | 28.1% (inactive) |
| CN(C)c1nc(=NCc2cccs2)ss1 | 46.3% (inactive) |
| O=C1CN(/C=C(\c2ccccc2)S(=O)Cc2ccccc2)C(=S)N1 (stereo not given) | -29.5% (inactive) |
| CC(=O)NC(Cc1c[nH]c2ccccc12)C(=O)Oc1ccc([N+](=O)[O-])cc1 (stereo not given) | 23.1% (inactive) |
| Cc1ccc(C(=O)OCC2OC(Cl)CC2OC(=O)c2ccc(C)cc2)cc1 (stereo not given) | -13.7% (inactive) |
| COC1(OC)C2(Cl)C3=CCCC=C3C1(Cl)C(Cl)=C2Cl | 9.45% (inactive) |
| COc1ccc2c(c1)CCN1CCCc3ccc(OC)cc3C21 (stereo not given) | 30.3% (inactive) |
| Cc1cc(Cc2ccc(N)c(C)c2)ccc1N | 0.9% (inactive) |
| O=c1c2ccccc2c(=O)n2n1CC=CC2 | -4.2% (inactive) |
| COc1cccc(/C=C2/Sc3sc(C(C)=O)c(C)[n+]3C2=O)c1O | -1.55% (inactive) |
| CSCC(=O)c1ccccc1 | 6.55% (inactive) |

| SMILES | growth inhibition |
| --- | --- |
| CCCOC(=O)CCCC1=NC2=CC=CC3=NC(C)=NC(=N1)N23 | -3.4% (inactive) |
| C=CCc1cc(OC)c2c(c1)C(OC)CC(c1ccc(OC)c(OC)c1)O2 (stereo not given) | -34.3% (inactive) |
| CC(C)NC(=O)OCc1cn2c(c1COC(=O)NC(C)C)CCC2 | 12.8% (inactive) |
| O=C1CCSC(=S)N1c1ccc(F)cc1F | 4.65% (inactive) |
| CC(C)C(O)C(C)(C)C(O)C#N (stereo not given) | -1.2% (inactive) |
| O=NNc1ccc(Sc2ccccc2)cn1 | -9.2% (inactive) |
| CSCC[C@H]1C(=O)N=C(N)N1C(=O)OCc1ccccc1 | 3.85% (inactive) |
| CC1C(O)=C(O)c2ccccc2N1O (stereo not given) | -11.1% (inactive) |
| CC(=O)O[C@@H]1CC[C@@]2(C)C(=O)C34C[C@@]5(C)C([C@@H](C)CCCC(C)C)CCC5(C)[C@](O)(O3)C(=O)[C@H]4C2C1(C)C (stereo not given in full) | 24.6% (inactive) |
| CCCCC1(O)C(=O)N(c2ccccc2)N(c2ccccc2)C1=O | 11.1% (inactive) |
| CC(=O)c1cccc(C)n1 | -6.05% (inactive) |
| O=C1OCC/C1=C1/Nc2ccccc2NC1=O | -24% (inactive) |
| CC1(C#N)N(C(=O)c2ccccc2)c2ccccc2N1C(=O)c1ccccc1 | 50.2% (inactive) |
| COc1ccc2ccccc2c1C=O | 23% (inactive) |
| Ic1ccc(N=Nc2ccccc2)cc1 | -11.9% (inactive) |
| C[n+]1ccc(/C=C/c2c[nH]c3ccccc23)cc1 | 10.8% (inactive) |
| C1CCCCCc2c(-c3n[nH]c4c3CCCCCCCCCC4)n[nH]c2CCCC1 | -1.45% (inactive) |
| CN(C)CCNC(=O)c1ccc2nc3c(nc2c1)C(=O)c1ccccc1-3 | -2.85% (inactive) |
| COc1cc(/C=C2\C=Cc3ccccc32)ccc1N(C)C | -13.2% (inactive) |
| Cc1cc2c(=O)[nH]cnc2[nH]1 | -1.35% (inactive) |
